The record followed here is PMC7862700, “An all-to-all approach to the identification of sequence-specific readers for epigenetic DNA modifications on cytosine”.

Test in all cases: DAPPL (digital affinity profiling via proximity ligation, sequencing); 10 mM Tris-HCl pH 7.5, 50 mM NaCl, 1 mM DTT, 4% glycerol, room temperature, 30 min; GST-TFs on glutathione beads, 16-mer random dsDNA library, 0.1% formaldehyde crosslink after washing; high values mean tight binding
Assay [1] deals with T1, FEV (Homo sapiens, UniProt Q99581 1-238).
T1 sequence: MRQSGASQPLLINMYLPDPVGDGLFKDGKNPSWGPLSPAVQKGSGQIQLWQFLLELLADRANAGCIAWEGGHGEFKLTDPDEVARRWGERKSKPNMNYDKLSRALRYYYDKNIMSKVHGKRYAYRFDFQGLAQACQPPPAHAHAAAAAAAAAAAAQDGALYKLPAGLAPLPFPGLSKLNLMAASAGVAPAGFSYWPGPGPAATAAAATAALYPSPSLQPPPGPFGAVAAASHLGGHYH
To be noted: protein: recombinant; tags: N-terminal GST; dsDNA, one strand shown. In outline:
(§1)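 Beads coated with glutathione captured GST-fused human transcription factors that had been expressed in yeast, and the factors were then given DNA barcodes and pooled with a tag-only sample. The pools were incubated with 200 nmole of a random double-stranded 16-mer DNA library in Tris/NaCl/DTT/glycerol buffer for 30 min at room temperature, washed, crosslinked with 0.1% formaldehyde and proximity-ligated with BsaI/T4 ligase at 37 °C for 1 h. PCR amplification and Illumina NextSeq500 sequencing came last. Binding signal is each hexamer's read frequency for a factor divided by its frequency for the tag-only sample.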

Assay [2] addresses ETV5 (Homo sapiens, UniProt P41161 1-510). As to conditions: protein: recombinant; tags: N-terminal GST; dsDNA, one strand shown. In outline: as §1
Assay [3] deals with HSF1 (Homo sapiens, UniProt Q00613 1-529). To be noted: protein: recombinant; tags: N-terminal GST; chain copies: 3; dsDNA, one strand shown. In outline: as §1
Chain of HSF1 (Q00613 whole entry): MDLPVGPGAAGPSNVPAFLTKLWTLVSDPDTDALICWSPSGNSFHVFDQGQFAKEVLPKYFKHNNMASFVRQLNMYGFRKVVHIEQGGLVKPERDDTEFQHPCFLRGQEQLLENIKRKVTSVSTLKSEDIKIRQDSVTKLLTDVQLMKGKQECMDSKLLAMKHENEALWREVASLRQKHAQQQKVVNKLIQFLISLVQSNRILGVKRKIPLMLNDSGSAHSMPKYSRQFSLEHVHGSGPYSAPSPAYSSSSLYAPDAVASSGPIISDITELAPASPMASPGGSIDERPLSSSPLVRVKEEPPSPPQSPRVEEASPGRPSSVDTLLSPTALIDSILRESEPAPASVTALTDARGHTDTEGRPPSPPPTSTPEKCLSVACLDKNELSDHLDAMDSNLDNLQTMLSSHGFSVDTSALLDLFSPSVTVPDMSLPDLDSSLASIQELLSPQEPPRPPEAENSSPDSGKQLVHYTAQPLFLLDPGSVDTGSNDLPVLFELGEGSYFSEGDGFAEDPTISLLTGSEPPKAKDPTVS
Assay [4] has as its target T2, SPIC (Homo sapiens, UniProt Q8N5J4 1-248).
T2 sequence: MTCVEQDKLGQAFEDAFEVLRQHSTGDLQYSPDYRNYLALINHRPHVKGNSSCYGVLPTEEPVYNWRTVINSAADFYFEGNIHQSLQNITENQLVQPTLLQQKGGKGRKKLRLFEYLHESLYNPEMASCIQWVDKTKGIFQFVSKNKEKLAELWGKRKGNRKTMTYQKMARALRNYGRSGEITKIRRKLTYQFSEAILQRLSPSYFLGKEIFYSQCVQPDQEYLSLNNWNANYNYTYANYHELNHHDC
To be noted: protein: recombinant; tags: N-terminal GST; dsDNA, one strand shown. In outline: as §1

Assay [5] deals with ELF4 (Homo sapiens, UniProt Q99607 1-663). To be noted: protein: recombinant; tags: N-terminal GST; dsDNA, one strand shown. In outline: as §1
Chain of ELF4 (Q99607 whole entry): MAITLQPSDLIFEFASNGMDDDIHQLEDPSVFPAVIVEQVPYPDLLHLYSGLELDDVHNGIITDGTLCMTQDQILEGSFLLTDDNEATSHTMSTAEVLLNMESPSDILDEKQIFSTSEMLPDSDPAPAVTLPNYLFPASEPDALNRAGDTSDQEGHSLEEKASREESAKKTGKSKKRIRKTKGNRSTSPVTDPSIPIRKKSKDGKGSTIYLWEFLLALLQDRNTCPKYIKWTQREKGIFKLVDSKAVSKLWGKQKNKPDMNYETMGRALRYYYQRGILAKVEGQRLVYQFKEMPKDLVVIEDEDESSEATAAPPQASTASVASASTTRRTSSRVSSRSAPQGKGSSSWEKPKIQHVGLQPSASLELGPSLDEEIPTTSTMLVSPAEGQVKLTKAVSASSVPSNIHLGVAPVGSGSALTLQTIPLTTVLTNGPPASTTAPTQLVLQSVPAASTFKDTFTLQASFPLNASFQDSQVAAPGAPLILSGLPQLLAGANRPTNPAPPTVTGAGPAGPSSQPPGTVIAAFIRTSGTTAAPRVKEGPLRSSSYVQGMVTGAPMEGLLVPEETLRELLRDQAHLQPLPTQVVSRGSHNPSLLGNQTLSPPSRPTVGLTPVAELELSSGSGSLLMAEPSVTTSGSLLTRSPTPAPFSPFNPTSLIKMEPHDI
Assay [6] concerns the target T3, ELK4 (Homo sapiens, UniProt P28324-2 1-405).
T3 sequence: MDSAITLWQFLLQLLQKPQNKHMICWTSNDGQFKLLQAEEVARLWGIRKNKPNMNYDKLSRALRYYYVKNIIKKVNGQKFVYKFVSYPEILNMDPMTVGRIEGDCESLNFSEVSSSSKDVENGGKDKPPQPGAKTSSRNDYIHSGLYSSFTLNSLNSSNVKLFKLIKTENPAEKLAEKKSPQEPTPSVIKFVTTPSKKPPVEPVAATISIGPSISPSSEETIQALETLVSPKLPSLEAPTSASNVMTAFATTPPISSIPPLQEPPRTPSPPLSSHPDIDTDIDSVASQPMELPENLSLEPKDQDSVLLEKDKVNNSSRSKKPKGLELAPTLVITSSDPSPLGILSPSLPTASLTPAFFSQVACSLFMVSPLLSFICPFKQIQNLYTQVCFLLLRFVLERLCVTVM
As to conditions: protein: recombinant; tags: N-terminal GST; dsDNA, one strand shown. In outline:
as §1

The target in assay [7] is T4, ETV2 (Homo sapiens, UniProt O00321 1-342).
T4 sequence: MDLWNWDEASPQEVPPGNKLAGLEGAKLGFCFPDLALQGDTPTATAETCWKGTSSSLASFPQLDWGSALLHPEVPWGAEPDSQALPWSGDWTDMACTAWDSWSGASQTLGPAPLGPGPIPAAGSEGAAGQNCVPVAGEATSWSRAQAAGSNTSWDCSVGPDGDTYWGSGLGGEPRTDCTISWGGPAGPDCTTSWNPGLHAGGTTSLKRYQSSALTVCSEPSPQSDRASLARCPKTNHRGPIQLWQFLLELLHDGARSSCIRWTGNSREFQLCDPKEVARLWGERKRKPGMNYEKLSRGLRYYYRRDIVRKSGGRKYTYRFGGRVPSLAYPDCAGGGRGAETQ
As to conditions: protein: recombinant; tags: N-terminal GST; dsDNA, one strand shown. In short, it runs like this: as §1

The target in assay [8] is T5, ELF3 (Homo sapiens, UniProt P78545 1-371).
T5 sequence: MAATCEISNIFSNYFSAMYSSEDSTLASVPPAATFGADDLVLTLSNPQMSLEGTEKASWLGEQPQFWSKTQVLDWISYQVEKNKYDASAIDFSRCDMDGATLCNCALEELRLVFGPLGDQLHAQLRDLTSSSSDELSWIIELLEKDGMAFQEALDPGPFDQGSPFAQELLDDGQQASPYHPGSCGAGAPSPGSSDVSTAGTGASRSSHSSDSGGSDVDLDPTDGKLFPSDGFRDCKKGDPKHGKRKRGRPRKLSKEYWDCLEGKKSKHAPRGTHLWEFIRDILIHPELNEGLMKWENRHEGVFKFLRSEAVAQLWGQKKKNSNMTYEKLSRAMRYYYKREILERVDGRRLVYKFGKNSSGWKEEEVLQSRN
To be noted: protein: recombinant; tags: N-terminal GST; dsDNA, one strand shown. In short, it runs like this:
as §1

Assay [9] concerns the target CRX (Homo sapiens, UniProt O43186 1-299). As to conditions: protein: recombinant; tags: N-terminal GST; dsDNA, one strand shown. In short, it runs like this:
as §1

In assay [10] the target is ETV1 (Homo sapiens, UniProt P50549 1-477). As to conditions: protein: recombinant; tags: N-terminal GST; dsDNA, one strand shown. In outline: as §1
Chain of ETV1 (P50549 whole entry): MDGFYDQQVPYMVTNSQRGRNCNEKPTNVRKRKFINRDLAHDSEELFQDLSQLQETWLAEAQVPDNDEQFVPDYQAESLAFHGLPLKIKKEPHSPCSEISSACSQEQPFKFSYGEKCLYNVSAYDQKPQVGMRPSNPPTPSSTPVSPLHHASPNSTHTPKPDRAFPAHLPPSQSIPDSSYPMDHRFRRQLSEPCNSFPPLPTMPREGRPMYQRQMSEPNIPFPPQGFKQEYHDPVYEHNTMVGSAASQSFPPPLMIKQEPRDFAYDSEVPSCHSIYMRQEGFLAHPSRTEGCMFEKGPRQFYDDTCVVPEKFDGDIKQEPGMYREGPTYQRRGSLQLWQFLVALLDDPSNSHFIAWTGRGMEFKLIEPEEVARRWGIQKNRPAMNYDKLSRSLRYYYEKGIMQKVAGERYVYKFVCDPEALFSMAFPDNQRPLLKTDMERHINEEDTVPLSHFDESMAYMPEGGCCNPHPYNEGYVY
For assay [11], the target named is T6, ERF (Homo sapiens, UniProt P50548 1-548).
T6 sequence: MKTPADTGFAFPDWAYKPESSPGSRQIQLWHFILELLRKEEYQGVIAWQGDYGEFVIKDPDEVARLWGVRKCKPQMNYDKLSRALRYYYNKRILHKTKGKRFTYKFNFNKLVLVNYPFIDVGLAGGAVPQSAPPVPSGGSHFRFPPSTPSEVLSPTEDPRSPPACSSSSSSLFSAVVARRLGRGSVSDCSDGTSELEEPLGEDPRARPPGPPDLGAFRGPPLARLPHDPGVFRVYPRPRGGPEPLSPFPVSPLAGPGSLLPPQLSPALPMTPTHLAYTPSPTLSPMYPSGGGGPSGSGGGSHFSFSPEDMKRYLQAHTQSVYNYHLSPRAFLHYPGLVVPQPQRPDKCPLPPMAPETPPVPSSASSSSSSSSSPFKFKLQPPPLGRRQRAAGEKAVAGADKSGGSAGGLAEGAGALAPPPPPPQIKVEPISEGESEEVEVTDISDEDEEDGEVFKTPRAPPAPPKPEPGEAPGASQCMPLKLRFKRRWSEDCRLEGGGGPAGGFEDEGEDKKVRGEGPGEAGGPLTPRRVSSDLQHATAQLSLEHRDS
To be noted: protein: recombinant; tags: N-terminal GST; dsDNA, one strand shown. In outline: as §1

The target of assay [12] is T7, ETV3L (Homo sapiens, UniProt Q6ZN32 1-361).
T7 sequence: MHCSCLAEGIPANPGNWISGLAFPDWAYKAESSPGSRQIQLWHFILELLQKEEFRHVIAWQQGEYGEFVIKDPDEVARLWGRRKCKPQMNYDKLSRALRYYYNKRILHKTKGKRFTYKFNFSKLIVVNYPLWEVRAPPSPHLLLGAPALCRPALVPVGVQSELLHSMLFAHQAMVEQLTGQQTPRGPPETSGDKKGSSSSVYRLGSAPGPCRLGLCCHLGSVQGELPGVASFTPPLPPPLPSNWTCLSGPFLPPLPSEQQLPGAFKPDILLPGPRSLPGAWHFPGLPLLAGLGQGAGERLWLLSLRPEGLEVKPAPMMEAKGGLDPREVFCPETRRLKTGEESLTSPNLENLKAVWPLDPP
To be noted: protein: recombinant; tags: N-terminal GST; dsDNA, one strand shown. In short, it runs like this:
as §1

In assay [13] the target is T8, ETS2 (Homo sapiens, UniProt P15036 1-469).
T8 sequence: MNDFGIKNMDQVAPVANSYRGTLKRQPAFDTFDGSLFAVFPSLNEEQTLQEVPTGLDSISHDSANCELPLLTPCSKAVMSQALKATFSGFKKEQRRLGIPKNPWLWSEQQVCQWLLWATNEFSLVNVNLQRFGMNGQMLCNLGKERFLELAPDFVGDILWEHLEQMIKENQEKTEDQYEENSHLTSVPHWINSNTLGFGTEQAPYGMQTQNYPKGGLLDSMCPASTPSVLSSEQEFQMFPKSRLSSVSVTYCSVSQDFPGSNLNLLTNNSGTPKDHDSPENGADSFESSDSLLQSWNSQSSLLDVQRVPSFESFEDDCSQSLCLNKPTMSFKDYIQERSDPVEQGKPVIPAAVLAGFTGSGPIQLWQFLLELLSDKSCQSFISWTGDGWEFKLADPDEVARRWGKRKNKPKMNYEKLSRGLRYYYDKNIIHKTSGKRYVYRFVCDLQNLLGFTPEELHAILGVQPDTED
To be noted: protein: recombinant; tags: N-terminal GST; dsDNA, one strand shown. In short, it runs like this:
as §1

Assay [14] deals with T9, SPDEF (Homo sapiens, UniProt O95238 1-335).
T9 sequence: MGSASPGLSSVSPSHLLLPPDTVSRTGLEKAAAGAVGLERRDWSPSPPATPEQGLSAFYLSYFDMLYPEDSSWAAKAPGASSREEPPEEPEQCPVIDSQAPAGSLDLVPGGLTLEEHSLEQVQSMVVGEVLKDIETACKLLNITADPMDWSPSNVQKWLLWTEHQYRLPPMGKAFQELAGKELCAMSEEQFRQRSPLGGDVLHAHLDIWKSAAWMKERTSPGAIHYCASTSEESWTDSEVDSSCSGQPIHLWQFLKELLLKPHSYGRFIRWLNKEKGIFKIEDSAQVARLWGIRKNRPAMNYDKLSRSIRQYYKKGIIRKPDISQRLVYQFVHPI
To be noted: protein: recombinant; tags: N-terminal GST; dsDNA, one strand shown. In outline:
as §1

For assay [15], the target named is T10, ETV7 (Homo sapiens, UniProt Q9Y603 1-341).
T10 sequence: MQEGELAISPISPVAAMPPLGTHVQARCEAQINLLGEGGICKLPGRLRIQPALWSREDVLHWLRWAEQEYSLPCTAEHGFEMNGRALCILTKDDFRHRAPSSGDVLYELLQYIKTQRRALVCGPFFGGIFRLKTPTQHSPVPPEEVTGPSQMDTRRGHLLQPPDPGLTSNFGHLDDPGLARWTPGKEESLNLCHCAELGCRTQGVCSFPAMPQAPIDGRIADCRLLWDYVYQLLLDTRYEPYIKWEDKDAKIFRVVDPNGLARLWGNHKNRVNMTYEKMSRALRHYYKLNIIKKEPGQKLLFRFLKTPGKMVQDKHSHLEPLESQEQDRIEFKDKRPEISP
As to conditions: protein: recombinant; tags: N-terminal GST; dsDNA, one strand shown. In outline:
as §1

Assay [16] addresses T11, ELF5 (Homo sapiens, UniProt Q9UKW6-2 1-255).
T11 sequence: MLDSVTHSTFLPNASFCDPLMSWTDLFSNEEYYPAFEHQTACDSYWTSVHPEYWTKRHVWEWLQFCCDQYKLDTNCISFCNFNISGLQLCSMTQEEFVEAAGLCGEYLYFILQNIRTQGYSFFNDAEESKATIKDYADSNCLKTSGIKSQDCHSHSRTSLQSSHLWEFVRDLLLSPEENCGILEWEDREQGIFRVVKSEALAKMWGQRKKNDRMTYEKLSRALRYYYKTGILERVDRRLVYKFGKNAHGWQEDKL
As to conditions: protein: recombinant; tags: N-terminal GST; dsDNA, one strand shown. In outline:
as §1

Assay [17] has as its target T12, ETV3 (Homo sapiens, UniProt P41162-2 1-143).
T12 sequence: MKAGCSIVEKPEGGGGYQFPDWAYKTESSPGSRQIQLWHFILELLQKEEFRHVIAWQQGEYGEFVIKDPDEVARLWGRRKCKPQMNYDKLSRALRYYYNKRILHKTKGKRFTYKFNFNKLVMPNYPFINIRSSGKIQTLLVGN
As to conditions: protein: recombinant; tags: N-terminal GST; dsDNA, one strand shown. In outline:
as §1

Assay [18] concerns the target ETV6 (Homo sapiens, UniProt P41212 1-452). To be noted: protein: recombinant; tags: N-terminal GST; dsDNA, one strand shown. In short, it runs like this: as §1

Chain of ETV5 (P41161 whole entry): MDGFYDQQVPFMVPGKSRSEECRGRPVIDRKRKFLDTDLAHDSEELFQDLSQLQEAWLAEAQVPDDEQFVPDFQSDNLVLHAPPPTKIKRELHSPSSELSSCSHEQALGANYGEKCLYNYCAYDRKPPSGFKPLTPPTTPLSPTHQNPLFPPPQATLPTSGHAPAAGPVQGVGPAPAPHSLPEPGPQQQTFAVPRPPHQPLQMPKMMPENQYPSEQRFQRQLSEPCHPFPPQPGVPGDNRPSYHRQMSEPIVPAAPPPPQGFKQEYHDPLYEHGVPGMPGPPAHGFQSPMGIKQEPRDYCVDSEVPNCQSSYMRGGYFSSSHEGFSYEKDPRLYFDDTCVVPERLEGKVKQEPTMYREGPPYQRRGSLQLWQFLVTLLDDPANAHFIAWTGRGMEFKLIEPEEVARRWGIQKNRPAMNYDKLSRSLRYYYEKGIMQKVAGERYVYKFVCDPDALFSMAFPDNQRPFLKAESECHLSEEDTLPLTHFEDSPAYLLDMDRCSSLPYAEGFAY
Chain of CRX (O43186 whole entry): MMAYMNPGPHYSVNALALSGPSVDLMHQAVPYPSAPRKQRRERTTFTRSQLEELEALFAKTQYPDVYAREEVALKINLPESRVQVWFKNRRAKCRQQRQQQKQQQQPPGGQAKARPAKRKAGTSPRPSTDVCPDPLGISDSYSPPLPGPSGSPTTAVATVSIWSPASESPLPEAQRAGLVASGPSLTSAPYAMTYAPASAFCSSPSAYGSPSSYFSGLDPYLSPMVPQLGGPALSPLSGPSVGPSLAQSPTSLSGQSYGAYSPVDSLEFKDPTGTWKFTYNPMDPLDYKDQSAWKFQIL
Chain of ETV6 (P41212 whole entry): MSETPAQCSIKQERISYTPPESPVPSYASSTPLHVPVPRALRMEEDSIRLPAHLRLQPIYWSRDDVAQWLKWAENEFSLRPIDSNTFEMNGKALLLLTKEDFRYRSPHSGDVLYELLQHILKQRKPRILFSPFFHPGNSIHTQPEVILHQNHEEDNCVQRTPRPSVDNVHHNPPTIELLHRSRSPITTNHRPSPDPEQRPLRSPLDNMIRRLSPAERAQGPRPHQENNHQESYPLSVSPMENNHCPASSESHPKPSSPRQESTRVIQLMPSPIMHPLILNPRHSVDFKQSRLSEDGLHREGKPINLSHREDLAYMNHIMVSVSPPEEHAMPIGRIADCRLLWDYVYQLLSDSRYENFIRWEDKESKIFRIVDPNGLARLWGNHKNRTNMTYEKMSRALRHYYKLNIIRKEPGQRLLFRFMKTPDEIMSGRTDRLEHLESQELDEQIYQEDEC

With AACAAA, the binding signal in [1] was 1.2 fold enrichment (6-mer frequency, TF over GST control); in assay [2], 1.11 fold enrichment (6-mer frequency, TF over GST control); in [3], 1.18 fold enrichment (6-mer frequency, TF over GST control); in assay [4], 1.14 fold enrichment (6-mer frequency, TF over GST control); in [5], 1.16 fold enrichment (6-mer frequency, TF over GST control); in assay [6], 1.17 fold enrichment (6-mer frequency, TF over GST control). The binding signal in assay [7] was 1.26 fold enrichment (6-mer frequency, TF over GST control); in assay [8] it was 1.21 fold enrichment (6-mer frequency, TF over GST control); in [9], 1.14 fold enrichment (6-mer frequency, TF over GST control); in [10], 1.19 fold enrichment (6-mer frequency, TF over GST control); in assay [11], 1.2 fold enrichment (6-mer frequency, TF over GST control); in [12], 1.14 fold enrichment (6-mer frequency, TF over GST control). In addition, the binding signal in [13] was 1.22 fold enrichment (6-mer frequency, TF over GST control); in [14] it was 1.11 fold enrichment (6-mer frequency, TF over GST control); in [15], 1.13 fold enrichment (6-mer frequency, TF over GST control); in assay [16], 1.16 fold enrichment (6-mer frequency, TF over GST control); in assay [17] it was 1.15 fold enrichment (6-mer frequency, TF over GST control); in assay [18] it was 1.18 fold enrichment (6-mer frequency, TF over GST control).
